In the library only some 7.8% were active in any assay of this set; here they are far more common.
sEH act – soluble epoxide hydrolase (human) activation; purified human sEH enzymatic activity, activator screen; activation, % at 2 µM; P34913; 0.04% of 91,000 active; AID 717; in the data active = activation above about 37%
Target sequence (P34913 whole entry, looked up): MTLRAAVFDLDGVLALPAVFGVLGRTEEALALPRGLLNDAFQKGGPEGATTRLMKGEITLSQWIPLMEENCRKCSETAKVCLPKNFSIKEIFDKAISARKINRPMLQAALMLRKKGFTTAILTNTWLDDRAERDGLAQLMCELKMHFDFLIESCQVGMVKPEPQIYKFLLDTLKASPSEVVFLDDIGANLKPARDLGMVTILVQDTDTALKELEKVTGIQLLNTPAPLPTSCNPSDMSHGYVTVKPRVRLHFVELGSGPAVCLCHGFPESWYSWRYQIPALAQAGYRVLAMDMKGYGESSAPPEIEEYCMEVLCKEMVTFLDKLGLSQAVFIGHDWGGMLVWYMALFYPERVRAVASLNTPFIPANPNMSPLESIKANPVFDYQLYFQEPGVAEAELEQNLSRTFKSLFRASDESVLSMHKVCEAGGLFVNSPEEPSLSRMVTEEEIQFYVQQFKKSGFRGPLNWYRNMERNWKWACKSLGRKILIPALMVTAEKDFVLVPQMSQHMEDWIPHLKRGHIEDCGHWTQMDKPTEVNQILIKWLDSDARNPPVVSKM
sEH inhibitor – soluble epoxide hydrolase (human) inhibition. recombinant human sEH enzymatic activity assay. inhibition, % at 2 µM. 0.34% of 91,000 active. AID 707; in the data active = inhibition above about 80%
PostGolgi yeast – growth inhibition of a yeast mutant, post-Golgi transport screen; post-Golgi transport phenotypic cell assay; AID 739; 0.9% of 98,000 active; inhibition, % at 10 µM;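 also: yeast cells grown in 1536-well plates; yeast grown about 18 h at 30C before absorbance read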
Cav32 inh – blocks human Cav3.2 T-type calcium channel; Cav3.2-expressing cells, Fluo-4 calcium fluorescence FDSS; stronger effect = lower value; B-score at 10 µM; 4% of 100,000 active;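 active = single-dose well whose peak fluorescence ratio is a statistical outlier from its plate by either plate-standardised score or position-corrected B-score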
PostGolgi ctrl – yeast control strain growth, post-Golgi counter-screen; 5% of 98,000 active; efflux-deficient yeast background strain, growth absorbance A615, 16 h; AID 738; inhibition, % at 10 µM
A number is an active result. Rule as the data show it, unless noted: active = inhibition above about 30%; inactive = the rest.

O=C(NC1CCCCC1)N1CCN(c2ccccc2)CC1 was read as sEH act inactive, sEH inhibitor inactive and Cav32 inh inactive.
`CN1CCN(CCCNC(=O)Cn2nc(-c3ccccc3)ccc2=O)CC1` gave PostGolgi yeast 41, Cav32 inh inactive and PostGolgi ctrl inactive.
COc1cccc(CN2CCN(C(=O)c3cccc4ccccc34)CC2)c1OC was read as sEH act inactive, sEH inhibitor inactive, PostGolgi yeast inactive, Cav32 inh -4.5 and PostGolgi ctrl inactive.
For CCCCNS(=O)(=O)c1ccc(OC)c(C)c1 the results were sEH act inactive, sEH inhibitor inactive and Cav32 inh inactive.
`CC(=O)c1sc(NC(=O)C2COc3ccccc3O2)nc1C` (centres undefined) gave sEH act inactive, sEH inhibitor inactive, PostGolgi yeast inactive, Cav32 inh inactive and PostGolgi ctrl inactive.
Fc1ccccc1Cn1nnc(-c2ccc3c(c2)OCO3)n1 was read as sEH act inactive, sEH inhibitor inactive, PostGolgi yeast inactive, Cav32 inh inactive and PostGolgi ctrl inactive.
COC(=O)Cc1c[nH]c2cccc(OCC(O)CN(Cc3ccc([N+](=O)[O-])cc3)C(C)(C)C)c12 (centres undefined) was read as sEH act inactive, sEH inhibitor inactive, PostGolgi yeast inactive, Cav32 inh -6.4 and PostGolgi ctrl inactive.
For CCn1cc(C(=O)NC(=S)Nc2cccc(O)c2)cn1 the results were sEH act inactive, sEH inhibitor inactive, PostGolgi yeast inactive, Cav32 inh inactive and PostGolgi ctrl inactive.
For COc1ccc(OCCNS(=O)(=O)c2ccc3oc4ccccc4c3c2)cc1 the results were sEH act inactive, sEH inhibitor inactive, PostGolgi yeast inactive, Cav32 inh inactive and PostGolgi ctrl inactive.
Screening CC(=O)Nc1cccc(-c2nc3ccc(NC(C)=O)cc3[nH]2)c1 returned sEH act inactive, sEH inhibitor inactive, PostGolgi yeast inactive, Cav32 inh inactive and PostGolgi ctrl inactive.
For CC(=O)Nc1ccc(Oc2cc(C#N)c(C#N)cc2N2CCOCC2)cc1 the results were sEH act inactive, sEH inhibitor inactive, PostGolgi yeast inactive, Cav32 inh inactive and PostGolgi ctrl inactive.
Cc1ccc(CN2C(=O)C(C)(C)Oc3ccc(C(=O)N4CCCCC4)cc32)cc1 was read as sEH act inactive, sEH inhibitor inactive, PostGolgi yeast inactive, Cav32 inh -5.2 and PostGolgi ctrl inactive.
Screening CC(C)OC(=O)c1c2nc3ccccc3nc2n2c1[nH]c(=O)c1ccccc12 returned sEH act inactive, sEH inhibitor inactive, PostGolgi yeast 34 and PostGolgi ctrl 71.
For CC1(C(=O)NC23CC4CC(CC(C4)C2)C3)CC1(Cl)Cl (centres undefined) the results were sEH act inactive, sEH inhibitor inactive, PostGolgi yeast inactive, Cav32 inh inactive and PostGolgi ctrl 34.
CCOC(=O)c1cnc(-n2nc(C)cc2C)nc1NCCc1ccccc1 was read as sEH act inactive, sEH inhibitor inactive, PostGolgi yeast inactive, Cav32 inh -4.14 and PostGolgi ctrl 39.5.
COC(=O)/C(=C\c1c(OC)cc(OC)cc1OC)C(=O)c1ccc2c(c1)OCO2 was read as Cav32 inh inactive.
`CCc1ccccc1N(C)C(=O)CCc1nc(-c2ccc(C)cc2)no1` gave sEH act inactive, sEH inhibitor inactive, PostGolgi yeast inactive, Cav32 inh -5.5 and PostGolgi ctrl 44.
For CCN(CC)C(=O)C1CC(=O)N(c2ccc(F)c(Cl)c2)C1 (centres undefined) the results were sEH act inactive, sEH inhibitor inactive, PostGolgi yeast inactive, Cav32 inh inactive and PostGolgi ctrl inactive.
O=C1c2ccccc2C(=O)N1CSc1ncccn1 was read as PostGolgi yeast inactive, Cav32 inh inactive and PostGolgi ctrl inactive.
For O=C(O)CCC(=O)Nc1ccc(OCC(=O)O)cc1 the results were sEH act inactive, sEH inhibitor inactive, PostGolgi yeast inactive, Cav32 inh inactive and PostGolgi ctrl inactive.
For CCCn1c(=O)[nH]c(=O)c2c1nc(-c1ccc3c(c1)OCCO3)n2CCN1CCOCC1 the results were sEH act inactive, sEH inhibitor inactive, PostGolgi yeast inactive, Cav32 inh inactive and PostGolgi ctrl inactive.
For CC1CC(C)CN(CCOc2ccc(Cl)cc2Cl)C1 (centres undefined) the results were sEH act inactive, sEH inhibitor inactive, PostGolgi yeast 89, Cav32 inh inactive and PostGolgi ctrl inactive.
For Cc1ccc(N(CC(=O)NC2CCCCC2)C(=O)c2ccc(C)s2)cc1 the results were sEH act inactive, sEH inhibitor 81, PostGolgi yeast inactive, Cav32 inh inactive and PostGolgi ctrl inactive.
`Cc1n[nH]c(C)c1C(=O)CC1(O)C(=O)N(Cc2ccccc2)c2ccc(Br)cc21` (centres undefined) gave sEH act inactive, sEH inhibitor inactive, PostGolgi yeast inactive, Cav32 inh inactive and PostGolgi ctrl 30.
Screening COc1cc(C(C(=O)NC2CCCCC2)N(Cc2cccs2)C(=O)Cc2c[nH]c3ccccc23)cc(OC)c1OC (centres undefined) returned sEH act inactive, sEH inhibitor inactive, PostGolgi yeast inactive, Cav32 inh -6.5 and PostGolgi ctrl inactive.
Cc1ccc(C(=O)NCCn2cc(SCC(=O)Nc3cc(C)on3)c3ccccc32)cc1 was read as PostGolgi yeast inactive, Cav32 inh -4 and PostGolgi ctrl inactive.
`Cc1cc(C)c(S(=O)(=O)n2ccc3ccccc32)c(C)c1` gave sEH act inactive, sEH inhibitor inactive, PostGolgi yeast inactive and PostGolgi ctrl inactive.
`O=C(NCCCCc1ccccc1)C1CC(c2ccc(C(F)(F)F)cc2)=NO1` (centres undefined) gave Cav32 inh inactive.
`CCc1cc2c(=O)n(-c3ccc(C)cc3)cnc2s1` gave sEH act inactive, sEH inhibitor inactive and Cav32 inh inactive.
Screening O=C(Nc1sc2c(c1C(=O)NC1CC1)CCCCCC2)c1ccco1 returned sEH act inactive, sEH inhibitor inactive, PostGolgi yeast inactive, Cav32 inh inactive and PostGolgi ctrl 57.
CC1CN(C(=O)c2ccccc2C(=O)c2ncc[nH]2)CC(C)O1 (centres undefined) was read as sEH act inactive, sEH inhibitor inactive, PostGolgi yeast inactive, Cav32 inh inactive and PostGolgi ctrl inactive.
Screening Cc1onc(-c2ccccc2)c1C(=O)Nc1cc(C(F)(F)F)ccc1N1CCOCC1 returned sEH act inactive, sEH inhibitor inactive, PostGolgi yeast inactive, Cav32 inh -5.9 and PostGolgi ctrl 43.
For CSc1ccc(S(=O)(=O)NCc2ccccc2)cc1 the results were sEH act inactive, sEH inhibitor inactive, PostGolgi yeast inactive, Cav32 inh inactive and PostGolgi ctrl inactive.
For CCOC(=O)c1c(C)[nH]c(N=Nc2ccccc2C)c1C the results were sEH act inactive, sEH inhibitor inactive, PostGolgi yeast inactive, Cav32 inh inactive and PostGolgi ctrl inactive.
`O=C(NCc1cccc(Br)c1)c1cc(-c2ccccc2)nn1CC1CC(c2cccc([N+](=O)[O-])c2)=NO1` (centres undefined) gave Cav32 inh inactive.
`Cc1nnc(N2C(=O)C(O)=C(C(=O)c3ccco3)C2c2ccc(C(C)(C)C)cc2)s1` (centres undefined) gave sEH act inactive, sEH inhibitor inactive and Cav32 inh -3.67.
